This is part of a sample that, as a whole, favours compounds with a hit. Of some 83,000 tested, about 20% had one in any assay.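 Testing used 96-well plates and a 48-hour single-concentration exposure. Example: -40 means 40% of the starting cells died.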 Values without a mark were called inactive. Active and inactive are the calls of the source. Rule for the calls: active = growth percent below 10; inactive = the rest.
system: KM12 colon; test: NCI-60 one-dose screen, 48 h (100 = growth as untreated, 0 = no growth, -100 = all killed); settings: 10 µM

Row | Compound | growth
1 | CCOC(=O)c1[nH]c(C)c(C(=O)O)c1C | 110%
2 | O=C(c1ccccc1)C1CCC1 | 105%
3 | CCOc1ccc(/C=N/N=C(N)N)cc1OCC | 108%
4 | CCCC[P+](c1ccccc1)(c1ccccc1)c1ccccc1 | 23.2%
5 | O=C(O)[C@@H]1[C@H]2C[C@H]3c4[nH]c5ccccc5c4CCN3C[C@@H]2CC[C@@H]1O | 113%
6 | NC(=S)CN1CCOCC1 | 102%
7 | CCCCN(CCCC)CCCO | 104%
8 | Cc1cc(C)c(N)c(S(=O)(=O)O)c1 | 115%
9 | CN(C)C(C)(C)CC(C)(C)C | 93.6%
10 | Cc1c(C(=O)O)c(=O)n(-c2ccccc2)n1C | 120%
11 | COc1cc2c3cc1Oc1c(OC)c(OC)cc4c1C(Cc1ccc(O)c(c1)Oc1ccc(cc1)CC3N(C)CC2)N(C)CC4 (stereo unspecified) | 12.9%
12 | COc1ccccc1C1OC2=Nc3cc(C)c(C)cc3NC2C1=O (stereo unspecified) | 93%
13 | COc1cc(C(=O)NC(=S)Nc2ccc3ccccc3c2)cc(OC)c1OC | 95.5%
14 | O=C1C=CC(=O)N1c1ccc(I)cc1Cl | 115%
15 | CC1=CC(C)(C)NC(=S)N1c1ccc(S(=O)(=O)O)c2cccc(S(=O)(=O)O)c12 | 94.6%
16 | O=C(/C=C/C(=O)c1ccccc1)c1ccccc1 | 111%
17 | CCC(O)CC(CC)CO (stereo unspecified) | 128%
18 | O=C1C=CC2=C3c4cc(O)c(O)cc4CC3(O)COC2=C1O (stereo unspecified) | 114%
19 | O=S(=O)(O)C(Nc1ccccc1)c1ccccc1 (stereo unspecified) | 100%
20 | CCC(=O)Oc1ccc(OC)cc1 | 106%
21 | OCc1cccc2ccccc12 | 107%
22 | Cc1cc(N2CCC(N3CCCC3)CC2)nc(/N=C(\N)Nc2ccc(Cl)c(Cl)c2)n1 | 9.92% (active)
23 | O=c1[nH]nc(SC2CCCCC2)c(=O)[nH]1 | 107%
24 | C=CC(=O)OCCCCCCCC | 101%
25 | Cc1cc(=O)cc(C)n1-c1ccccc1 | 104%
26 | Cc1nc2ccccc2c(C(=O)O)c1O | 120%

From PubChem BioAssay (NCI)
